Assay outcomes (PubChem)
An excerpt weighted towards active compounds, which were near 2.8% of everything screened.
bovine MsrA act – activates bovine MsrA enzyme; purified bovine MsrA, absorbance read-out; 0.3% of 360,000 active; activation, % at 10.6 µM; in the data active = activation above about 7.5%
rCAG binder – molecules binding r(CAG) RNA repeats | 1.3% of 370,000 active | r(CAG) RNA repeat, TO-PRO-1 dye displacement fluorescence | inhibition, % at 3 µM;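 active = inhibition above the plate cutoff, the mean of all test compounds on that plate plus 3 SD, cut at about 35% in these data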;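 also: higher means more dye released from RNA so lower well fluorescence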
MsrA inh – inhibitors of bovine MsrA; purified bovine MsrA, absorbance read-out; inhibition, % at 15.5 µM; 0.75% of 360,000 active; in the data active = inhibition above about 4.5%
sPLA2-III inh – Inhibits HGIII-sPLA2 liposome hydrolysis, primary screen | Q9NZ20 | QFRET BODIPY PC-A2 liposome hydrolysis, fluorescence | inhibition, % at 12.2 µM | 0.56% of 370,000 active | AID 743126;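 active = inhibition above mean plus 3 SD of compounds lying within the high and low control bounds, cut at about 19% in these data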
Target sequence (Q9NZ20 whole entry, looked up): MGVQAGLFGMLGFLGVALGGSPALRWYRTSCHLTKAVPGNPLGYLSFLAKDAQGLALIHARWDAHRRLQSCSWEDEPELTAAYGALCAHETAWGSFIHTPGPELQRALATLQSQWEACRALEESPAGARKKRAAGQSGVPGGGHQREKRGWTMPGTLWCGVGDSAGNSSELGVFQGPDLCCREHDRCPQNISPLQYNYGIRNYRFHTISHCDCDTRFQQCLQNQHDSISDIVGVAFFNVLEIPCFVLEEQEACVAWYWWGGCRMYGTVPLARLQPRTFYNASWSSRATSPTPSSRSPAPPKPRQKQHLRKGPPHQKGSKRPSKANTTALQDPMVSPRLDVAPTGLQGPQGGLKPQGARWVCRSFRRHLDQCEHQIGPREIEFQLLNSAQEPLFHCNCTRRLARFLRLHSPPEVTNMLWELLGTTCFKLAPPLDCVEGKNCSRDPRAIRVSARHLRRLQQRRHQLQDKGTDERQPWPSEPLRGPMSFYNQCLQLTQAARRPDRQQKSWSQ
sPLA2 confirm – human GIII-sPLA2 inhibition, confirmation | shares compounds with sPLA2-III inh | recombinant hGIII-sPLA2, BODIPY PC-A2 QFRET fluorescence | inhibition, % at 12.2 µM | 34% of 2,000 active | AID 743280;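 active = mean inhibition across triplicates above the hit cutoff set in the earlier primary screen, cut at about 19% in these data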
BODIPY interf – 535nm fluorescence interference, HGIII-sPLA2 counter-screen; shares compounds with sPLA2-III inh; BODIPY FL product fluorescence interference, QFRET; inhibition, % at 12.2 µM; 8.5% of 2,000 active; AID 743282;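 active = average inhibition above the solvent-only control mean plus 3 SD, cut at about 6% in these data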
535nm interf DR – interferes with 535nm fluorescence in dose response counter-screen; BODIPY FL product fluorescence interference, cell-free; 240 tested, under 10 active; shares compounds with sPLA2-III inh; IC50, µM;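 active = IC50 at or below 10 µM; inactive = IC50 above 10 µM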
Hits are given with their value; . = inactive; / = no result shown; ! = a repeat was not active.

SMILES | bovine MsrA act | rCAG binder | MsrA inh | sPLA2-III inh | sPLA2 confirm | BODIPY interf | others
CCC(C)N1C(=O)/C(=C\c2cc3c4c(c2)CCCN4CCC3)C(=O)NC1=S (stereo not drawn) | . | . | . | 22 | 33 | . | 535nm interf DR=.
NNCc1ccccc1 | . | . | . | 20! | . | .
COc1ccccc1CCNC1CCCC(C)C1 (stereo not drawn) | . | . | . | 23 | . | .
Cc1cc(N(CCCl)CCCl)ccc1C=NNC(=O)Cc1cc(=O)oc2cc(O)ccc12 | . | . | . | . | / | /
CC(C)(C)c1nc(NCc2ccc3c(c2)OCO3)c2nnn(Cc3ccccc3Cl)c2n1 | . | . | . | . | / | /
CN(C)Cc1c[nH]c2ccccc12 | . | . | . | . | / | /
Cc1nn(CC(C)C)c(Cl)c1C(=O)O | . | . | . | . | / | /
O=C(N/N=C/c1c(O)n(-c2ccccc2)c(=S)[nH]c1=O)c1ccccc1 | . | . | . | . | / | /
O=C(NN=Cc1ccc(N(CCCl)CCCl)cc1)c1cccc([N+](=O)[O-])c1 | . | . | . | . | / | /
C/C(=N\N1CCN(C)CC1)c1c(O)[nH]c(=O)[nH]c1=O | . | . | . | 20 | . | .
CCC(C)N1C(=O)/C(=C\c2ccc(N3CCCCCC3)cc2)C(=O)NC1=S (stereo not drawn) | . | . | . | . | / | /
O=c1c2ccccc2nc(-c2ccco2)n1-c1ccncc1 | . | . | . | . | / | /
CCCCn1c(=O)c(C(=O)Nc2ncccc2C)c(O)c2ccccc21 | . | . | . | 20 | . | .
COc1cc(CC(C)N)c(OC)cc1I (stereo not drawn) | . | . | . | 24! | . | .
CN(C)c1ccc(/C=C/[N+](=O)[O-])cc1 | . | . | . | 23 | . | .
Nc1cncc(C(=O)O)c1 | . | . | . | 21! | . | .
COc1ccccc1N1C(=O)NC(=O)/C(=C/c2ccc3c(c2)Cc2ccccc2-3)C1=O | . | . | . | . | / | /
